We go through 98 compounds from PubChem BioAssay AID504329 (Southern Research Specialized Biocontainment Screening …, 2011).

Molecules are shown by their SMILES. The whole screen tested about 340,000 compounds, of which about 1,000 (0.29%) were called active. Rule as the data show it: inconclusive = inhibition above about 27% without an active follow-up result; inactive = below that. The list is a sample of the results. Entries with a potency or affinity are not part of this list.

The nature of the assay: H1N1 influenza NS1A inhibitors, functional cell based assay (AID 504329). The following applies: percent inhibition, at 12.5 µM, stronger effect = higher value.
For `Cc1nc2c(C)cccc2c2c1COC2`, the inhibition (in general, the change of the read-out against control, counted positive when it falls) was -0.38% (inactive).
Regarding `CCOC(=O)c1sc(NC(=O)CSc2nc3c(cc2C#N)CCCCC3)c(C#N)c1C`, the inhibition is 0.28% (inactive).
Take `Cc1c(NC(=O)c2ccc(C(=O)Nc3c(C)n(C)n(-c4ccccc4)c3=O)cc2)c(=O)n(-c2ccccc2)n1C`: the inhibition is 11.8% (inactive).
As for `CCCCC[C@H]1CN(C2CCCCC2)C(=O)[C@@H]1CC(=O)NCc1ccccc1`, the inhibition was -4.52% (inactive).
As to `Cc1ccc2[nH]c3nc(SCC#N)nnc3c2c1`, the inhibition is 3.03% (inactive).
In the case of `Cc1ccc2[nH]c3nc(N/N=C/c4cccc(O)c4)nnc3c2c1`, the inhibition is 5.99% (inactive).
In the case of `Cc1ccc(C)c(N(C)S(=O)(=O)c2ccc3[nH]cc(C(=O)NCCN4CCOCC4)c(=O)c3c2)c1`, the inhibition was 13.2% (inactive).
Regarding `O=[N+]([O-])c1ccc2c(c1N1CCCCC1)=NC1(CCCCC1)[N+]=2[O-]`, the inhibition is -7.13% (inactive).
As to `[O-][N+]1=c2ccc(Nc3ccccc3)cc2=NC12CCCCC2`, the inhibition was 16.6% (inactive).
Next, `CCCCNc1c([N+](=O)[O-])cc(C(=O)O)cc1[N+](=O)[O-]`: 25.7% (inactive); `CCCCNc1nc(N)ncc1[N+](=O)[O-]`: -2.32% (inactive); `Cc1noc(C)c1S(=O)(=O)N1CCC(C(=O)O)CC1`: -5.05% (inactive).
`CC1(C)CC(CCN)(Cc2ccccc2Cl)CCO1` (stereo not drawn): the inhibition was -1.58% (inactive).
Next, `COc1ccccc1N1CCN(C(=O)c2c(-c3c(F)cccc3Cl)noc2C)CC1`: -1.81% (inactive).
For `N#Cc1c(Cl)cccc1N1CCCC1`, the inhibition was -9.33% (inactive).
Regarding `O=C1c2ccccc2-c2c1cccc2C(=O)N1CCOCC1`, the inhibition is -11.9% (inactive).
Consider `Nc1ccccc1N1CCOCC1`, for which the inhibition was 0.99% (inactive).
Turning to `O=C1c2ccccc2-c2onc3ccc(Oc4ccccc4)c1c23`, the inhibition is 11.9% (inactive).
Regarding `O=C1c2ccccc2C(=O)c2cc(N3CCCCC3)ccc21`, the inhibition is -3.43% (inactive).
Take `CCOc1ccc2noc3c2c1C(=O)c1ccccc1-3`: the inhibition is 7.74% (inactive).
Next, `CN1CCN(c2cccc3c2C(=O)c2ccccc2C3=O)CC1`: 4.2% (inactive); `O=C1C(Cl)=C(N2CCCCC2)C(=O)N1c1ccccc1Cl`: -3.44% (inactive).
The figure for `O=C(N1CCCC1)C12CC3CC(CC(C3)C1)C2` is -8.92% (inactive).
The figure for `CCCOc1ccc(C(=O)OCC(=O)c2c(N)n(C)c(=O)n(C)c2=O)cc1OCC` is -1.83% (inactive).
`CCN(CC(=O)NC(=O)NCc1ccccc1)CC(=O)Nc1cc(Cl)ccc1C`: the inhibition is -8.38% (inactive).
With `CC(C)Cn1c(N)c(C(=O)COC(=O)c2c(F)cccc2F)c(=O)n(C)c1=O`, the inhibition is -5.45% (inactive).
For `Cc1ccc(CCNC(=O)c2ccc(CS(=O)(=O)Cc3ccc(F)cc3)o2)cc1`, the inhibition is 2.69% (inactive).
Next, `O=C(NNc1cccc([N+](=O)[O-])c1)/C(=C\c1cccnc1)NC(=O)c1ccccc1`: 9.25% (inactive).
In the case of `COc1cc(CN(CC(C)C)S(=O)(=O)c2ccccc2Br)cc(OC)c1`, the inhibition was -4.89% (inactive).
As to `Cc1ccc(NC(=O)c2cccc(S(=O)(=O)NCc3ccccc3)c2)nc1`, the inhibition was -4.84% (inactive).
On to `CCN(CC(=O)Nc1ccccc1OC)C(=O)CSCc1ccc(C)cc1`, for which the inhibition was 1.31% (inactive).
`COc1cc(-c2nc(CN3CCN(CC(C)C)C(=O)[C@@H]3C)c(C)o2)ccc1F`: the inhibition is 8.73% (inactive).
In the case of `CC(=O)N(C)c1ccc(N2CCOCC2)c2c1C(=O)c1ccccc1C2=O`, the inhibition is 16.8% (inactive).
As to `CCNc1ccccc(-c2ccc3ccccc3n2)c1=O`, the inhibition is -10% (inactive).
Take `O=C1C=C(N2CCOCC2)c2ccccc2C1=O`: the inhibition is -1.26% (inactive).
Consider `O=C1c2ccccc2-c2onc3ccc(NCc4ccco4)c1c23`, for which the inhibition was 26% (inactive).
As for `COc1ccccc1N1CCN(Cc2ccccc2)CC1`, the inhibition was -11.8% (inactive).
For `CC(=C1C(=O)c2ccccc2C1=O)N1CCN(Cc2ccccc2)CC1`, the inhibition is -9.47% (inactive).
With `O=C(O/N=C/c1ccc(Br)cc1)c1ccc(F)cc1`, the inhibition was 5.19% (inactive).
Take `CCC(C)N(C(=O)COC(=O)CSc1ccc(C)c(C)c1)C1CCS(=O)(=O)C1` (stereo not drawn): the inhibition is -5.16% (inactive).
Next, `COc1ccc2[nH]c(C(=O)NCc3ccccc3)cc2c1`: 15.2% (inactive).
The figure for `Clc1ccccc1-c1ccc2ncnc(NCc3cccs3)c2c1` is 9.25% (inactive); for `Cc1nc(N2CCCCC2)c2ccsc2n1` it is -1.56% (inactive).
Consider `Cc1ccc(CN2C(=O)C(=O)c3cc(C)ccc32)cc1`, for which the inhibition was 3.72% (inactive).
As to `CCN1CCN(C(c2ccc(C(F)(F)F)cc2)c2ccc3cccnc3c2O)CC1` (stereo not drawn), the inhibition was 16.8% (inactive).
Next, `CN1CCN(C(c2ccccn2)c2cc(Cl)c3cccnc3c2O)CC1` (stereo not drawn): 14.5% (inactive); `CN1CCN(C(c2ccc(F)cc2)c2ccc3cccnc3c2O)CC1` (stereo not drawn): 7.02% (inactive); `Cc1ccc(C(c2cc(Cl)c3cccnc3c2O)N2CCN(C)CC2)cc1` (stereo not drawn): 5.08% (inactive).
With `CN1CCN(C(c2ccc(Cl)cc2)c2cc(Cl)c3cccnc3c2O)CC1` (stereo not drawn), the inhibition was 2.9% (inactive).
For `Oc1c(C(c2ccc(Cl)cc2)N2CCCC2)cc(Cl)c2cccnc12` (stereo not drawn), the inhibition is -6.42% (inactive).
Take `CCCCn1c(N)c(N(CCOC)C(=O)COC(=O)COc2c(C)cccc2C)c(=O)[nH]c1=O`: the inhibition is -13% (inactive).
On to `CC(C)(C)c1cc(NC(=O)CSc2nncs2)n(-c2ccccc2)n1`, for which the inhibition is 1.18% (inactive).
Next, `Cc1cc(C(=O)NC(Cc2c[nH]c3ccccc23)C(=O)O)c(C)o1` (stereo not drawn): 1.37% (inactive); `COc1ccc(S(=O)(=O)Nc2ccc3c(c2)N(C(C)=O)CCC3)cc1OC`: 4.6% (inactive); `O=C(CNS(=O)(=O)c1ccc(F)cc1)N1CCN(c2ccc(F)cc2)CC1`: -9.78% (inactive).
The figure for `COc1ccc(C(=O)c2sc(Nc3ccc(NC(C)=O)cc3)nc2C)cc1` is -2.13% (inactive); for `CN(C)c1ccc(/C=C2\CCCCC2=O)cc1` it is 12.2% (inactive); for `CN(C)c1ccc(C=C2C=Cc3ccccc32)cc1` it is 11.1% (inactive).
Regarding `COc1cc(C(=O)N=c2sccn2C)c([N+](=O)[O-])cc1OC`, the inhibition was -1.77% (inactive).
Next, `O=C(Cn1nnc(-c2ccccc2)n1)N1CCN(c2ccc(F)cc2)CC1`: 11.4% (inactive); `Cc1cccc(NC(=O)NNC(=O)c2ccccn2)c1`: 0.66% (inactive).
Next, `CC(C)C(=O)NNC(=O)c1ccccn1`: -2.86% (inactive).
Consider `COCCCNC(=S)NNC(=O)c1csc(C)n1`, for which the inhibition is -15.3% (inactive).
Consider `COc1ccc(C(=O)NNC(=O)c2ccccn2)cc1`, for which the inhibition was -9.69% (inactive).
With `COCCCNC(=S)NNC(=O)c1cccnc1`, the inhibition was -5.08% (inactive).
As to `S=C(NCc1ccccn1)Nc1ccc(Cl)c(Cl)c1`, the inhibition is 1.31% (inactive).
`COC(=O)c1nc2n(n1)C(c1ccc(OC)c(OC)c1)C(C(=O)OC1CCCCC1)=C(C)N2` (stereo not drawn): the inhibition was 1.19% (inactive).
On to `Cc1nnc(NC2CCCCC2)[nH]c1=O`, for which the inhibition is -4.74% (inactive).
In the case of `COc1ccc(NS(=O)(=O)c2ccc(C(=O)N3CCN(Cc4ccccc4)CC3)cc2)cc1`, the inhibition was 11.9% (inactive).
The figure for `Cc1onc(-c2c(F)cccc2Cl)c1C(=O)c1ccccc1` is 20% (inactive); for `O=C(NCC(c1ccco1)N1CCc2ccccc2C1)c1cccc([N+](=O)[O-])c1` (stereo not drawn) it is -12.3% (inactive); for `Cn1c(=O)c2c(nc(NCc3ccccc3)n2C)n(C)c1=O` it is 1.83% (inactive).
The figure for `COc1ccccc1/C=C1\C(=O)NC(=S)N(c2ccccc2)C1=O` is -27.6% (inactive); for `O=C(Nc1csnn1)OCc1ccccc1` it is -22.9% (inactive); for `Cc1[nH]c2ccccc2c1/C=N/O` it is -0.17% (inactive).
Regarding `Cc1[nH]c2ccccc2c1/C=N/n1cnnc1`, the inhibition was -3.32% (inactive).
Turning to `O=C(c1cccc(S(=O)(=O)N2CCOCC2)c1)N(Cc1ccco1)Cc1cccs1`, the inhibition was 4.9% (inactive).
Regarding `Oc1ccccc1C=Nc1cccc2ccccc12`, the inhibition was -4.35% (inactive).
Next, `Oc1ccccc1C=Nc1ccccc1-c1nc2ccccc2[nH]1`: 41.1% (inactive).
Turning to `Cc1ccc(Nc2cc(C)nc3c(C)cccc23)cc1`, the inhibition was -2.9% (inactive).
As to `O=S(=O)(NCc1cc(-c2ccccc2Cl)no1)c1ccc(Cl)cc1`, the inhibition was 0.63% (inactive).
As for `COc1ccc(CNc2nc3nc(C)cc(C)n3n2)cc1`, the inhibition is 1.24% (inactive).
With `CSc1ncccc1C(=O)Nc1cccc(S(=O)(=O)N2CCCC2)c1`, the inhibition was -2.85% (inactive).
With `O=C(COC(=O)c1ccccc1O)NNC(=O)c1ccc(Br)cc1`, the inhibition is 7.27% (inactive).
On to `O=C(C1CCN(Cc2nc(Cc3cccc(F)c3)no2)CC1)N1CCOCC1`, for which the inhibition was 7.26% (inactive).
Consider `Cc1cccc(CSc2nn3c(=O)c(C)nnc3s2)c1`, for which the inhibition was -3.29% (inactive).
Regarding `Cc1nnc2sc(SCc3cccc(Cl)c3)nn2c1=O`, the inhibition is 2.99% (inactive).
For `Cc1nnc2sc(SCc3ccc(Cl)cc3)nn2c1=O`, the inhibition is -5.29% (inactive).
Consider `Cc1nnc2sc(SCC(=O)Nc3ccc(Br)cc3)nn2c1=O`, for which the inhibition was 24.3% (inactive).
Next, `Cc1ccc(NC(=O)CSc2nn3c(=O)c(C)nnc3s2)cc1Cl`: 12.2% (inactive); `Cc1nnc2sc(SCC(=O)Nc3nccs3)nn2c1=O`: -3.22% (inactive).
Turning to `C=CC(C)(C)c1c(O)c(CC=C(C)C)c(O)c2c(=O)c3ccc(O)c(O)c3oc12`, the inhibition was 4.4% (inactive).
Turning to `O=C(Cc1cccc(C(F)(F)F)c1)OCC(=O)N1CCN(S(=O)(=O)c2ccc(Cl)cc2)CC1`, the inhibition is -3.3% (inactive).
In the case of `CCOc1ccc(NC(=O)C2CCCN2C(=O)NC2CCCCC2)cc1` (stereo not drawn), the inhibition is 3.03% (inactive).
`Cc1ccc2cc(CCNC(=O)C3CCCC3)c(=O)[nH]c2c1`: the inhibition is 9.32% (inactive).
Next, `CCC(C)(C)NC(=O)C(c1ccc(OC)cc1)N(C(=O)CCC(=O)Nc1cc(C)on1)c1ccc2c(c1)OCCO2` (stereo not drawn): -4.61% (inactive); `CNC(=O)c1[nH]cnc1C(=O)Nc1cccc(C)c1`: -8.44% (inactive); `COc1ccc(OCC(=O)Nc2ccc3c(c2)nc(CCn2ccccc2=O)n3C)cc1`: 5.24% (inactive).
